Results as given in PubChem BioAssay.
The source made the active and inactive calls.

experiment: E. coli growth modulation, two-sided OD650, primary screen, E. coli filamentation project, strain DRC41, 24 h (AID 1093); conditions: OD650, 24 h, higher = more signal, called active from +8 up or from −8 down;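 also: MC1000 strain lacking acrAB efflux and sulA so SOS filamentation is blocked; test concentration not given here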

Structure (SMILES)	z-score
COc1ccc([Si](C)(C)[C@H]2[C@H](CC(=O)N3CCC[C@H]3CO)O[C@@]3(C(=O)N(Cc4cccc(N5C(=O)COc6ccccc65)c4)c4ccccc43)[C@@H]2C)cc1	1.43 (inactive)
CC(=O)OC[C@H]1O[C@H](C#CCCCc2ccccc2)C=C[C@@H]1OC(C)=O	0.0065 (inactive)
CC(C)[C@H](NC(=O)OC(C)(C)C)[C@@H](O)CC(=O)OC(C)(C)C	-0.809 (inactive)
COCCCNC(=O)[C@]1(CCC(=O)OC(C)(C)C)N=C(c2ccc(OCCCO)cc2)O[C@@H]1c1ccccc1N=[N+]=[N-]	0.619 (inactive)
C[C@@H]1C=CCC(=O)OC[C@H](C)C(=O)N[C@@H](C)C(=O)OC1	0.715 (inactive)
COC(=O)[C@@]1(Cc2ccc(F)cc2)[C@H]2c3cc(C(=O)N(C)C)n(Cc4ccc(OC)c(OC)c4)c3C[C@H]2CN1C(=O)c1ccccc1	-0.31 (inactive)
CCCCCN1CC=CC23O[C@@H]4C=CCOC(=O)[C@@H]4[C@H]2C(=O)N(CCCCCCO)[C@@H]3C1=O (stereo not given in full)	0.0293 (inactive)
COc1ccc(O[C@H]2C=C[C@@H](c3ccccc3)O[C@@H]2COC(=O)CCC(C)=NO[C@H](C)c2cn([C@@H]3COC[C@H]3O)nn2)cc1	0.508 (inactive)
C#C[C@@H]1Oc2ccccc2S(=O)(=O)N2CCC[C@H]12	-1.1 (inactive)
CC(C)(C)OC(=O)CC[C@]1(C(N)=O)COC(c2ccc(OCCCO)cc2)=N1	0.308 (inactive)
COc1ccc(O[C@H]2C=C[C@@H](c3ccccc3)O[C@@H]2COC(=O)CCC(C)=NOC[C@@H](C)[C@H](OCc2ccccc2)C(C)C)cc1	0.17 (inactive)
Cc1ccc(F)cc1S(=O)(=O)N[C@@H]1CCN(Cc2ccc(CC(C)C)cc2)C1	-19.5 (active)
CCc1cc2c(nc1CC)CCN(CCC(C)=NOC(C)CN1CCCc3nc(C)c(C)cc31)C2 (stereo not given)	0.517 (inactive)
Cc1ccc(S(=O)(=O)N[C@@H]2COC(=O)[C@H](C)COC(=O)CC=C[C@H]2C)cc1	-0.234 (inactive)
O=C1C[C@@H](O)[C@@H](O)[C@@H]2[C@@H]3C(=O)N(Cc4ccc5c(c4)OCO5)C(=O)[C@@H]3CC[C@@H]12	0.701 (inactive)
CN1C(=O)[C@@]2(CCC(=O)OC(C)(C)C)N=C(c3ccc(OCCCO)cc3)O[C@H]2c2ccccc21	1.43 (inactive)
COCCOC(=O)N1C(=O)[C@@]2(c3cc(C#CC4(O)CCCCCC4)ccc31)[C@H](C(=O)N1CCN(c3ncccn3)CC1)[C@H]1C(=O)O[C@H](c3ccccc3)[C@H](c3ccccc3)N1[C@@H]2c1ccc(OCCO)cc1	2.25 (inactive)
CCOC(=O)[C@H](CC(C)C)NC(=O)CCC1CC(OC(=O)NCc2cccc3ccccc23)CC2(CCCC(COC(=O)NCCc3ccccc3OC)O2)O1 (stereo not given in full)	-0.197 (inactive)

Structure (SMILES)	z-score
COC(=O)[C@H](C)NC(=O)CCC1CC(OC(=O)NCc2cccc3ccccc23)CC2(CCCC(COC(=O)NCCc3ccc(Cl)cc3)O2)O1 (stereo not given in full)	0.129 (inactive)
O[C@@H](Cc1ccccc1)[C@H]1C2C=CCCC(c3ccccc3)=C2CN1Cc1cccc(Cl)c1 (stereo not given in full)	2.78 (inactive)
O=C1[C@H]2[C@H]3[C@H](O)[C@H](O)CC(=NO[C@@H]4O[C@H](CO)[C@@H](O)[C@H](O)[C@H]4O)[C@@H]3CC[C@H]2C(=O)N1Cc1ccccc1	0.0628 (inactive)
COCCOC(=O)N1C(=O)[C@@]2(c3cc(C#CCNC(N)=O)ccc31)[C@H](c1ccccc1OCCO)N1[C@H](c3ccccc3)[C@H](c3ccccc3)OC(=O)[C@H]1[C@@H]2C(=O)N1CCN(c2ncccn2)CC1	0.961 (inactive)
O=C1[C@H]2[C@H]3[C@H](O)[C@H](O)CC(=NO[C@@H]4O[C@H](CO)[C@@H](O)[C@H](O)[C@H]4O)[C@H]3CC[C@H]2C(=O)N1Cc1ccccc1	-0.61 (inactive)
CC(C)(C)N1C(=O)[C@H]2[C@H]3[C@H](O)[C@H](O)CC(=NO[C@@H]4O[C@H](CO)[C@@H](O)[C@H](O)[C@H]4O)[C@@H]3CC[C@H]2C1=O	0.637 (inactive)
O=C1[C@H]2[C@H]3[C@H](O)[C@H](O)CC(=NO[C@@H]4O[C@H](CO)[C@@H](O)[C@H](O)[C@H]4O)[C@H]3CC[C@H]2C(=O)N1C1CCCCC1	0.15 (inactive)
CC[C@@H](c1ccccc1)n1c(=O)n2n(c1=O)[C@H]1[C@H](O)[C@@H]3O[C@@H]3C(=NOCC(C)C)[C@H]1CC2	0.409 (inactive)
CCCC[C@@H](O)C1=C(C)C[C@H]2C(=O)N(Cc3ccccc3)C(=O)[C@H]2[C@H]1CO	0.706 (inactive)
CC(C)=C1C(=O)C(c2ccccc2)=C2CN3C(=O)N(CCc4ccccc4)C(=O)[C@]3(Cc3ccc(F)cc3)[C@H]21	-1.7 (inactive)
N#Cc1ccc(NN2C(C(O)c3cc(C(F)(F)F)cc(C(F)(F)F)c3)C=CC3C(=O)N(c4ccccc4)C(=O)C32)cc1 (stereo not given)	-1.55 (inactive)
[N-]=[N+]=NCc1ccccc1[C@@H]1OC(c2ccc(OCCCO)cc2)=N[C@]1(Cc1ccccc1)C(=O)N1CCOCC1	0.986 (inactive)
CC(CCN1CCCCc2nc(C)c(C)cc21)=NOC(C)CN1CCCCc2nc(C)c(C)cc21 (stereo not given)	-0.0919 (inactive)
O=C(NN=C1C[C@@H](O)[C@@H](O)[C@@H]2[C@@H]3C(=O)N(c4cccc(Oc5ccccc5)c4)C(=O)[C@@H]3CC[C@H]12)OCc1ccccc1	1.24 (inactive)
CCOC(=O)CCN1C(=O)[C@H]2[C@H]3[C@H](O)[C@H](O)CC(=O)[C@H]3CC[C@H]2C1=O	0.355 (inactive)
O=C1O[C@@H](c2ccccc2)[C@@H](c2ccccc2)N2[C@@H](c3ccc(OCCO)cc3)[C@]3(C(=O)Nc4ccc(C#CCCO)cc43)[C@@H](C(=O)N3CCCCCCC3)[C@H]12	0.694 (inactive)
c1ccc(C2NCCc3c2[nH]c2ccccc32)cc1 (stereo not given)	-0.937 (inactive)
